Measurements reported in PubChem BioAssay.
Calls of active or inactive are those of the source.

Tests used:
[1] = system: PRMT1 (protein arginine N-methyltransferase 1); assay: small molecules binding arginine methyltransferase PRMT1 – biochemical, small-molecule microarray, 635 nm fluorescence, primary screen (AID 1088); details: higher = more signal;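 also: binding of Prmt1 protein to compounds spotted on small-molecule microarray slides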
[2] = growth effects on S. cerevisiae YJM789 – YJM789 clinical isolate, OD600, 24 h, basal, primary screen (AID 1089); details: higher = more signal, called active from +8 up or from −8 down;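 also: growth of clinical yeast isolate S. cerevisiae YJM 789 seeded 1000 cells per well; test concentration not given here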
[3] = S. pombe growth modifiers, basal conditions – strain 972, OD600, 24 h, no modulator, primary screen (AID 1090);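 also: basal condition with compound alone and no growth modifier present; test concentration not given here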; details: S. pombe 972 growth, higher = more signal, called active from +8 up or from −8 down
[4] = budding yeast growth modifiers under rapamycin – strain BY4716, OD600, 96 h, primary screen (AID 1091); also: test concentration not given here; details: S. cerevisiae BY4716 + rapamycin, higher = more signal, called active from +8 up or from −8 down
[5] = target: Torsin-1A-interacting protein 2 (Homo sapiens) (UniProt Q8NFQ8); assay: small molecules binding lysate-expressed LULL1 – cell lysate, human LULL1 lysate, 635/667 nm fluorescence, primary screen (AID 1092); details: small-molecule microarray, hLULL1 lysate binding, 635 nm fluorescence; higher = more signal;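 also: probe is lysate of COS7 cells overexpressing human LULL1; score merges per-feature 667 nm fluorescence with signal-to-noise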
Chain of Torsin-1A-interacting protein 2 (Homo sapiens) (Q8NFQ8 whole entry, looked up): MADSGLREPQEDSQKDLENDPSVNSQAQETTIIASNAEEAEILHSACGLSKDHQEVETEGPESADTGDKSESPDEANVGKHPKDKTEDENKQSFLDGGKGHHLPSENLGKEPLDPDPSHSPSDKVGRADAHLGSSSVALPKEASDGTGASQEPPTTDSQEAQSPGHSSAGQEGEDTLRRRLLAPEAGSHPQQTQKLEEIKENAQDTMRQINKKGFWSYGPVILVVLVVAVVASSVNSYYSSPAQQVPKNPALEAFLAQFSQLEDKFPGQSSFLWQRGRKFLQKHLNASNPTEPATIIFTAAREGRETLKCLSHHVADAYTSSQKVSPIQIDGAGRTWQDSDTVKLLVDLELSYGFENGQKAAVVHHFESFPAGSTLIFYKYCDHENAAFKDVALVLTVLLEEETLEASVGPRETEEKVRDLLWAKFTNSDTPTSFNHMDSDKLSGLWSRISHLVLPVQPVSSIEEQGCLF

[6] = optical density change of DRC41 E. coli – strain DRC41, OD650, 24 h, E. coli filamentation project, primary screen (AID 1093);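 also: MC1000 strain lacking acrAB efflux and sulA so SOS filamentation is blocked; test concentration not given here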; details: E. coli DRC41 growth, higher = more signal, called active from +8 up or from −8 down
[7] = probe aLefty2 binding to arrayed compounds – biochemical, biotinylated probe, 635/667 nm fluorescence, primary screen (AID 1094); details: small-molecule microarray, higher = more signal;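 also: score merges spot fluorescence near 667 nm with spot signal-to-noise ratio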
[8] = system: Noggin (protein binding on small-molecule microarray); assay: small molecules binding Noggin protein – biochemical, 635/667 nm fluorescence, primary screen (AID 1095); details: 635 nm fluorescence, higher = more signal;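 also: score merges 667 nm feature fluorescence with signal to noise over triplicate slides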
[9] = target: Neurogenic locus notch homolog protein 3 (Homo sapiens) (UniProt Q9UM47); assay: small molecules binding NOTCH3 protein – biochemical, 635/667 nm fluorescence, primary screen (AID 1096); details: small-molecule microarray, 635 nm fluorescence, higher = more signal
Chain of Neurogenic locus notch homolog protein 3 (Homo sapiens) (Q9UM47 whole entry, looked up): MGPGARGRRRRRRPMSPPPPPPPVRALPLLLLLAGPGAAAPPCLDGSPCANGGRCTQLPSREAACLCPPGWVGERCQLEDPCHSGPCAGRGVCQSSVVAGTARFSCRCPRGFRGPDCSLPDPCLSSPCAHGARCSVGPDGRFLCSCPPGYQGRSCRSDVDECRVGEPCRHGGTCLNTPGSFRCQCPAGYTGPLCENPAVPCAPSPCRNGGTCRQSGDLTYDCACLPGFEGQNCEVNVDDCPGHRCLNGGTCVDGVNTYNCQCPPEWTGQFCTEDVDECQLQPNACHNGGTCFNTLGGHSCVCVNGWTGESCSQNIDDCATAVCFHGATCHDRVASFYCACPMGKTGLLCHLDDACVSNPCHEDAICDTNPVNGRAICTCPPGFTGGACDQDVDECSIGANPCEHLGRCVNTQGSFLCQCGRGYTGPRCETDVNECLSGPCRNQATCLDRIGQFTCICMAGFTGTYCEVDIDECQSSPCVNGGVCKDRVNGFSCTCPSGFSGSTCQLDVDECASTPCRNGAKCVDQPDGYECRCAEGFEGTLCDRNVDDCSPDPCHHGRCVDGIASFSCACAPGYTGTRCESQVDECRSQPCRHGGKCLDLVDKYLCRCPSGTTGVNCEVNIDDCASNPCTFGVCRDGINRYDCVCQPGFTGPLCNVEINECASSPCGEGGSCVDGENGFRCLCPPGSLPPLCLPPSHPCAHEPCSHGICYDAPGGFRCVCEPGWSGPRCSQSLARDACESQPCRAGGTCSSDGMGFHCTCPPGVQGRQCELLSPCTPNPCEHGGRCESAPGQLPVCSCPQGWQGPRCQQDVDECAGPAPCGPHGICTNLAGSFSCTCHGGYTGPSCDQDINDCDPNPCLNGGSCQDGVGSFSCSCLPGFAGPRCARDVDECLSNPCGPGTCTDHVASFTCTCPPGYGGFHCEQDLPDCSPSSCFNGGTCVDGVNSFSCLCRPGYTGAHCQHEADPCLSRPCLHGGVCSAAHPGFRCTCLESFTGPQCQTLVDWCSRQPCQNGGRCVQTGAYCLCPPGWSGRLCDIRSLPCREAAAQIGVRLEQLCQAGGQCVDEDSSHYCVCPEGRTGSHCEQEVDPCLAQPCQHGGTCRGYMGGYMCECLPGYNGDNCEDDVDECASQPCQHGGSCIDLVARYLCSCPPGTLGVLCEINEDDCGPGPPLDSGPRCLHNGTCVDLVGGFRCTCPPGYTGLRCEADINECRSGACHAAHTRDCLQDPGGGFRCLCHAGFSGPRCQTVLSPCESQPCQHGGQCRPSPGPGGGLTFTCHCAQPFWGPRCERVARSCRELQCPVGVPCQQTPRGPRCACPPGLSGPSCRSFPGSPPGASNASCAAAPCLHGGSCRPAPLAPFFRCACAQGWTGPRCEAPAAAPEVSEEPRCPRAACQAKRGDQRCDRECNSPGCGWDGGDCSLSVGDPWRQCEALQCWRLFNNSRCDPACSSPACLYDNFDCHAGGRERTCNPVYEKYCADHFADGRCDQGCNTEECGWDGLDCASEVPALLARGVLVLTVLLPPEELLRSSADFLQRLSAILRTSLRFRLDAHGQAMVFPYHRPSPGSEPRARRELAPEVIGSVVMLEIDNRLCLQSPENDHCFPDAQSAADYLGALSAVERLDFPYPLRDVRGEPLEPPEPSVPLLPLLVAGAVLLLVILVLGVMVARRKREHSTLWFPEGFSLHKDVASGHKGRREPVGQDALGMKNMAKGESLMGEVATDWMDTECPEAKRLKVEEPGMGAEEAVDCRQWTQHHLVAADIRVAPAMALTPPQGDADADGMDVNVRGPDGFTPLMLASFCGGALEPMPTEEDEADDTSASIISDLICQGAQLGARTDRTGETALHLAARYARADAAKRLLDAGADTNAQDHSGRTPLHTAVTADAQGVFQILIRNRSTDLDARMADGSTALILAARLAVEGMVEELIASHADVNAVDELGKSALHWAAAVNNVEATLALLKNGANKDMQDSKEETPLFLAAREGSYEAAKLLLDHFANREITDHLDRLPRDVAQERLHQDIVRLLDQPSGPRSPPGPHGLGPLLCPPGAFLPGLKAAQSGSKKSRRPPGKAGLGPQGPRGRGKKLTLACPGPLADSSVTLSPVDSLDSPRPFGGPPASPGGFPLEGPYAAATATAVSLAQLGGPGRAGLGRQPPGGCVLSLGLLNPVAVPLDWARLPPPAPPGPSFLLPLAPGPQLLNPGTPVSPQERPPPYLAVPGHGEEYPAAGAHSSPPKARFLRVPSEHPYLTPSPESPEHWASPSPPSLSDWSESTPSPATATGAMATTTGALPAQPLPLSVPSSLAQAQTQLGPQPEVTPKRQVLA

[10] = probe aEGFR binding to arrayed compounds – biochemical, biotinylated probe, 635/667 nm fluorescence, primary screen (AID 1097); details: small-molecule microarray, higher = more signal;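 also: probe is a biotinylated anti-EGFR antibody binding compounds printed on slides; score combines fluorescence near 667 nm and signal to noise of each spot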
[11] = system: Plasmodium falciparum Sir2 (PF13_0152, Sir2A); assay: Plasmodium falciparum Sir2A binding compounds – biochemical, small-molecule microarray, 635 nm fluorescence, primary screen (AID 1098); details: fluorescence 635 nm, higher = more signal;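 also: score merges spot fluorescence intensity with its signal-to-noise ratio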
[12] = probe aDKK1 binding to arrayed compounds – biochemical, biotinylated probe, 635/667 nm fluorescence, primary screen (AID 1099); details: small-molecule microarray, higher = more signal;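 also: score merges 667nm spot fluorescence with signal to noise across triplicate slides; reference of the scale not given here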
[13] = probe aCHRDL2 binding to arrayed compounds – biochemical, biotinylated probe, 635/667 nm fluorescence, primary screen (AID 1100); details: small-molecule microarray, higher = more signal
[14] = change in splice reporter luminescence, either direction, cell-based, HEK293, spliceosome inhibition project, primary screen (AID 1101); details: HEK293 splicing luciferase reporter, 24 h, higher = more signal, called active from +8 up or from −8 down;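 also: HEK293 cells carrying a splicing-competent luciferase reporter gene; test concentration not given here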
[15] = target: Fibroblast growth factor 10 (Homo sapiens) (UniProt O15520); assay: compounds binding fibroblast growth factor 10 – biochemical, small-molecule microarray, 635 nm fluorescence, primary screen (AID 1102); details: FGF10 binding, fluorescence 635 nm, higher = more signal
Chain of Fibroblast growth factor 10 (Homo sapiens) (O15520 whole entry, looked up): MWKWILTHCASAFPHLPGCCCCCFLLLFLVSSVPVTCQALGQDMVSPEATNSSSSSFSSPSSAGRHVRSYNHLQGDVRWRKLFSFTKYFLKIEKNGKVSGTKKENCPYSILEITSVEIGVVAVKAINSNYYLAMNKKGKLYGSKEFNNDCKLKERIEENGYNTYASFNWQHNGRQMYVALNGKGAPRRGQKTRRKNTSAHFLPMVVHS

[16] = system: glycogen synthase kinase-3 (GSK3A per assay name; protocol says GSK3B); assay: compounds binding glycogen synthase kinase-3 – biochemical, small-molecule microarray, 635 nm fluorescence, GSK3A, primary screen (AID 1103); details: fluorescence 635 nm, higher = more signal; also: the record names both GSK3A and GSK3B
[17] = target: Epidermal growth factor receptor (Homo sapiens) (UniProt P00533); assay: compounds binding epidermal growth factor receptor – biochemical, small-molecule microarray, 635 nm fluorescence, primary screen (AID 1104); details: EGFR binding, higher = more signal;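 also: score merges 667 nm emission intensity with spot signal to noise over triplicate slides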
Chain of Epidermal growth factor receptor (Homo sapiens) (P00533 whole entry, looked up): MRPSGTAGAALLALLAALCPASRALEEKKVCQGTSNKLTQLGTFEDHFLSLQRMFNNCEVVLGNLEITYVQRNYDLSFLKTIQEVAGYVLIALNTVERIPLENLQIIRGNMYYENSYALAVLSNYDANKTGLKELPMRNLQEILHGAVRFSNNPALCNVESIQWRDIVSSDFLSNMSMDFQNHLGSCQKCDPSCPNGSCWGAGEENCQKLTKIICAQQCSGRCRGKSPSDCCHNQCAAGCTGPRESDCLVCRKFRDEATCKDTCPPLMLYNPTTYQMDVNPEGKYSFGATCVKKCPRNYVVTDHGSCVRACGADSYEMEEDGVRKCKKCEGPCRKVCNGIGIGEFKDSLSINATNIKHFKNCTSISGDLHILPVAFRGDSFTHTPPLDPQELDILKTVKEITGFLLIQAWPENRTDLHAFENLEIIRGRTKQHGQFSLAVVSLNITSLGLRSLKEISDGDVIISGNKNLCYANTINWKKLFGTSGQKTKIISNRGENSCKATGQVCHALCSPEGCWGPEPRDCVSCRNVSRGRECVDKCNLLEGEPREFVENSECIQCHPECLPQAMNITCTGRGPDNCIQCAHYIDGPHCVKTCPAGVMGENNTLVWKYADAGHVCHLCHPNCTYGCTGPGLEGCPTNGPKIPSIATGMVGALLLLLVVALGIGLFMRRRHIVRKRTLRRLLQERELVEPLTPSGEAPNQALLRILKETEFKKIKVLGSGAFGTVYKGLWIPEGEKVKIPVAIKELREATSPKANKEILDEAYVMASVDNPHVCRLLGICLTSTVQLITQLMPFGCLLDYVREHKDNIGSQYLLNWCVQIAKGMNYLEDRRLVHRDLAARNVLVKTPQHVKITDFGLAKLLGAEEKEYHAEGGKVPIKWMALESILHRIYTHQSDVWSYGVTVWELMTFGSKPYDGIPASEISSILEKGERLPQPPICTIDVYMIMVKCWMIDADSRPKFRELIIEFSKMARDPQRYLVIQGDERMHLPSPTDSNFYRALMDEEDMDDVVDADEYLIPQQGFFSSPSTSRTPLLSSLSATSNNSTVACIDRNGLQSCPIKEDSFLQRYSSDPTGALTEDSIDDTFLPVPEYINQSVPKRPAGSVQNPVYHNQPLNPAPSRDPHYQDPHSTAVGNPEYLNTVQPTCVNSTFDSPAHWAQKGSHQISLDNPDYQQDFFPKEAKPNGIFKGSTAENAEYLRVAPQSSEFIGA

[18] = target: Follistatin-related protein 3 (Homo sapiens) (UniProt O95633); assay: compounds binding follistatin-related protein 3 – biochemical, small-molecule microarray, 635 nm fluorescence, primary screen (AID 1105); details: FSTL3 binding, higher = more signal;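 also: score merges emission near 667 nm and signal to noise per printed spot across three slides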
Chain of Follistatin-related protein 3 (Homo sapiens) (O95633 whole entry, looked up): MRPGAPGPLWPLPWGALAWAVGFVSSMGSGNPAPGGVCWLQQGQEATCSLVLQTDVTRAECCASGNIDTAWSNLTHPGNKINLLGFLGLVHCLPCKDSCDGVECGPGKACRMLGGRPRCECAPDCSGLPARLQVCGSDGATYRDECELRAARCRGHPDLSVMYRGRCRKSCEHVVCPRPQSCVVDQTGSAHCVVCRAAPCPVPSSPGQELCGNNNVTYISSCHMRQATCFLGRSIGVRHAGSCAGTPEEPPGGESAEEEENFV

[19] = target: Dickkopf-related protein 1 (Homo sapiens) (UniProt O94907); assay: small molecules binding DKK1 protein – biochemical, small-molecule microarray, 635 nm fluorescence scan, primary screen (AID 1106); details: higher = more signal;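 also: score merges emission near 667 nm with signal to noise over three replicate slides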
Chain of Dickkopf-related protein 1 (Homo sapiens) (O94907 whole entry, looked up): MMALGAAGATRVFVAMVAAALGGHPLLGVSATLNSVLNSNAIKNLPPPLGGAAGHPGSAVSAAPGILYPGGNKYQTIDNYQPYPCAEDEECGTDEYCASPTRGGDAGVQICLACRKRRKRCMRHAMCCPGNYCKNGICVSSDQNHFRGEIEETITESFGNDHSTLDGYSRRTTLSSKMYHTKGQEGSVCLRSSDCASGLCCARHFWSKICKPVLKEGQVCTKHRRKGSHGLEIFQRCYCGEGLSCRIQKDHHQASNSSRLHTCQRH

[20] = system: Inhibin beta A chain (activin A); assay: small molecules binding activin A – biochemical, small-molecule microarray, 635 nm fluorescence scan, primary screen (AID 1107); details: INHBA, higher = more signal;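 also: mouse activin A protein probed at 4.33 µg/mL on printed slides; score merges bound-protein fluorescence near 667 nm with spot signal-to-noise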

With `CC(CCN1CCCc2nc(C)c(C)cc21)=NO[C@H](C)c1cn([C@@H]2COC[C@H]2O)nn1` the composite z-score [1] was 1.16, the z-score [2] was 1.17 (inactive) and the z-score [3] was 1.12 (inactive). The z-score [4] was 0.468 (inactive), the composite z-score [5] was 0.788 and the z-score [6] was 1.24 (inactive). The composite z-score [7] was 0.13, the composite z-score [8] was 0.566 and the composite z-score [9] was 0.676. The composite z-score [10] was 0.187, the composite z-score [11] was 0.389 and the composite z-score [12] was -0.156. The composite z-score [13] was -0.519, the z-score [14] was 0.169 (inactive) and the composite z-score [15] was 0.667. The composite z-score [16] was 1.11, the composite z-score [17] was 1.06 and the composite z-score [18] was 0.884. For the same compound, the composite z-score [19] was 0.902 and the composite z-score [20] was 1.26.

With `CC(CCN1CCc2nc(-c3ccccc3)c(-c3ccccc3)cc2C1)=NO[C@H](C)c1cn([C@H](CO)Cc2ccccc2)nn1` the composite z-score [1] was 0.485, the z-score [2] was -0.0115 (inactive) and the z-score [3] was -0.989 (inactive). The z-score [4] was -4.22 (inactive), the composite z-score [5] was 0.381 and the z-score [6] was 0.561 (inactive). For the same compound, the composite z-score [7] was 0.0272, the composite z-score [8] was 0.622 and the composite z-score [9] was -0.0395. For the same compound, the composite z-score [10] was -0.122, the composite z-score [11] was 0.343 and the composite z-score [12] was -0.0154. The composite z-score [13] was 0.407, the z-score [14] was -0.534 (inactive) and the composite z-score [15] was -0.356. The composite z-score [16] was -0.135, the composite z-score [17] was -0.0273 and the composite z-score [18] was 0.177. It also gave a composite z-score [19] of -0.193 and a composite z-score [20] of 1.09.

With `CCN1C(=O)[C@H]2[C@H]3[C@H](O)[C@H](O)CC(=NO[C@@H]4O[C@H](COC(C)=O)[C@@H](OC(C)=O)[C@H](OC(C)=O)[C@H]4OC(C)=O)[C@@H]3CC[C@H]2C1=O` the composite z-score [1] was 1.29, the z-score [2] was 0.461 (inactive) and the z-score [3] was 0.208 (inactive). For the same compound, the z-score [4] was 0.47 (inactive), the composite z-score [5] was 1.05 and the z-score [6] was 1.16 (inactive). For the same compound, the composite z-score [7] was 0.015, the composite z-score [8] was 0.597 and the composite z-score [9] was 1.03. It also gave a composite z-score [10] of 0.0091, a composite z-score [11] of 0.579 and a composite z-score [12] of 0.0594. The composite z-score [13] was -0.601, the z-score [14] was 0.5 (inactive) and the composite z-score [15] was 0.868. For the same compound, the composite z-score [16] was 0.612, the composite z-score [17] was 0.591 and the composite z-score [18] was 1.11. It also gave a composite z-score [19] of 0.735 and a composite z-score [20] of -0.371.

With `COc1ccc2c(c1)O[C@@H](c1cccc(C(F)(F)F)c1)[C@H](O)C2=O` the composite z-score [1] was 0.222, the z-score [2] was -3.42 (inactive) and the z-score [3] was -6.34 (inactive). The z-score [4] was -0.489 (inactive), the composite z-score [5] was 1.19 and the z-score [6] was 1.2 (inactive). The composite z-score [7] was -0.261, the composite z-score [8] was 0.614 and the composite z-score [9] was 0.661. For the same compound, the composite z-score [10] was 0.0251, the composite z-score [11] was 0.0008 and the composite z-score [12] was -0.14. The composite z-score [13] was -0.324, the z-score [14] was -0.912 (inactive) and the composite z-score [15] was 0.213. It also gave a composite z-score [16] of 0.39, a composite z-score [17] of 0.349 and a composite z-score [18] of 0.416. It also gave a composite z-score [19] of 0.356 and a composite z-score [20] of 0.149.

In the case of `CCN1C(=O)[C@H]2[C@H]3[C@H](O)[C@H](O)CC(=NOC(C)CN4CCCc5nc(C)c(C)cc54)[C@@H]3CC[C@H]2C1=O` (stereo not given in full), the composite z-score [1] is reported as 1.46, the z-score [2] is reported as -0.0428 (inactive) and the z-score [3] is reported as 1.19 (inactive). For the same compound, the z-score [4] was 0.385 (inactive), the composite z-score [5] was 0.404 and the z-score [6] was 1.32 (inactive). For the same compound, the composite z-score [7] was 0.0416, the composite z-score [8] was 1.16 and the composite z-score [9] was 0.597. It also gave a composite z-score [10] of 0.012, a composite z-score [11] of 0.333 and a composite z-score [12] of 0.0478. The composite z-score [13] was -0.598, the z-score [14] was 0.189 (inactive) and the composite z-score [15] was 0.784. It also gave a composite z-score [16] of 0.901, a composite z-score [17] of 0.692 and a composite z-score [18] of 0.783. The composite z-score [19] was 0.713 and the composite z-score [20] was 0.907.
